# Compound activity deposited in PubChem BioAssay by National Center for Advancing Translational Sciences (NCATS).
# Only some compounds are listed: those with a hit (about 10% of all), similar ones and a draw of the others.
# GLA inh pH 4.5: qHTS Assay for Inhibitors of Human alpha-Galactosidase at pH 4.5; Alpha-galactosidase A (Homo sapiens), P06280; purified enzyme, 4-MU-alpha-Gal fluorescence, pH 4.5; activity change, negative = inhibition, % at 105 µM; 230,000 tested, under 10 active;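 further: 0% = full activity with enzyme and -100% = basal without enzyme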
# ALDH1A1 inh: qHTS Assay for Inhibitors of Aldehyde Dehydrogenase 1 (ALDH1A1) | Potency, µM (top dose mostly 75.3 µM), inactives show top-dose activity, negative = inhibition, actives largely listed as inhibitors | Purified ALDH1A1, NADH fluorescence, propionaldehyde substrate | 220,000 tested, 7.3% active | AID 1030, 2008 | Aldehyde dehydrogenase 1A1 (Homo sapiens), P00352; active means well fitted inhibition curve with a large enough effect, not every such curve was filed as active; inconclusive means small, poorly fitted or top-dose-only effect, or another doubt; inactive means no such curve, though single readings can be large or run the other way;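 further: potency means the concentration at half of the fitted maximal effect; plate controls were no enzyme wells and a reference inhibitor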
# aGal spleen mod: qHTS Assay for Inhibitors and Activators of Human alpha-Galactosidase From Spleen Homogenate; Potency, µM (highest dose often 80 µM), without a hit: top-dose activity change, negative = inhibition, hits mostly inhibitors; AID 2107, 2009; 240,000 tested, 0.008% active; human spleen homogenate, 4MU-alpha-Gal fluorescence, 40 min; Alpha-galactosidase A (Homo sapiens), P06280;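 further: potency means the concentration at half of the fitted maximal effect; 0% = enzyme with vehicle and -100% = no enzyme basal signal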
#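 Human spleen homogenate (1 ug) as enzyme source, 4-methylumbelliferyl-alpha-D-galactopyranoside 1 mM final, citrate/phosphate pH 5.0 with 0.01% Tween-20. Compounds 40 min at 37C, NaOH/glycine stop; fluorescence Ex 365/Em 440, Hill-fit AC50.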
# HPGD block: qHTS Assay for Inhibitors of HPGD (15-Hydroxyprostaglandin Dehydrogenase); 15-hydroxyprostaglandin dehydrogenase [NAD(+)] (Homo sapiens), P15428; purified HPGD, NADH fluorescence kinetic, PGE2 substrate; Potency, µM, without a hit: top-dose activity change, negative = inhibition, hits mostly inhibitors; 150,000 tested, 4.3% active; active means well fitted inhibition curve with a large enough effect, not every such curve was filed as active; inconclusive means small, poorly fitted or top-dose-only effect, or another doubt; inactive means no such curve, though single readings can be large or run the other way; further: potency means the concentration at half of the fitted maximal effect
#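 NADH formation kinetics: reaction with 30 uM PGE2 and 1 mM NAD+ (final), 20 nM enzyme, Tris-HCl pH 8 with Tween 20, after 15 min compound preincubation at room temperature. Fluorescence change, last versus first of five reads.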
# ALOX12 inhib: qHTS Assay for Inhibitors of 12-hLO (12-human lipoxygenase) | Polyunsaturated fatty acid lipoxygenase ALOX12 (Homo sapiens), P18054 | 150,000 tested, 0.12% active | purified 12-hLO, xylenol orange hydroperoxide absorbance | Potency, µM (series often up to 57.1 µM), for inactives: at the highest dose activity change, negative = inhibition, hits mostly inhibitors | AID 1452, 2008; further: potency means the concentration at half of the fitted maximal effect; nearly all actives have a fitted effect of over 55% in size
# Target sequence (P18054 whole entry, looked up): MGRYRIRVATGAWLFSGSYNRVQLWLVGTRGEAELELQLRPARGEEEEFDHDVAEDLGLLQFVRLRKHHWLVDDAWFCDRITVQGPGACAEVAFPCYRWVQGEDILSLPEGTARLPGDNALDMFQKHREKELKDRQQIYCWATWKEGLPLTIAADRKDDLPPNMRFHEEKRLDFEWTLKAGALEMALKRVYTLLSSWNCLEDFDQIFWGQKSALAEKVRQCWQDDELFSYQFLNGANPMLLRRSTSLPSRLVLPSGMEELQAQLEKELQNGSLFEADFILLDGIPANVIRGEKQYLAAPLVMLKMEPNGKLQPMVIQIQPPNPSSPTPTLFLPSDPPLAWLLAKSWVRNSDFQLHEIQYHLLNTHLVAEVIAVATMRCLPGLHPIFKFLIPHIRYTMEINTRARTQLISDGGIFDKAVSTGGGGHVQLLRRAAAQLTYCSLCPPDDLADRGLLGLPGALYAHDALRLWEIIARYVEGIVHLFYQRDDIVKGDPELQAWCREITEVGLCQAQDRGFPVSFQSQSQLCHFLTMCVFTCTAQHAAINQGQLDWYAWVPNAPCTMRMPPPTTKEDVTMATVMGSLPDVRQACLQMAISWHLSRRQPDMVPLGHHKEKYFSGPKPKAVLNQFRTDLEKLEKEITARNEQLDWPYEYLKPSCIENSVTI
#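 Purified human 12hLO (150 nM final) was preincubated with compounds for 15 min at room temperature in 25 mM Hepes pH 7.0, 0.01% Triton X-100, then reacted with 40 uM arachidonic acid for 30 min. Hydroperoxide was detected with ferrous iron/xylenol orange.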
# PNC assembly inh: High Content Assay for Compounds that inhibit the Assembly of the Perinucleolar Compartment; PC3M PTB-GFP, PNC prevalence imaging, 16 h; active compounds read low; activity change (PNC), negative = inhibition, % at 10 µM; 140,000 tested, 3.1% active;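 active means readout at or below -70, meaning at least 70% loss of cells showing the perinucleolar compartment, a nuclear body marking cancer cells; inconclusive means readout between -30 and a set limit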;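 further: plate controls were DMSO wells for no effect and camptothecin positive control wells for full effect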
#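 Compounds are pinned in duplicate onto adhered PC3M cells stably expressing GFP-tagged PTB and incubated 16 h at 37 C. Cells are then fixed, nuclei stained with Hoechst, and PNC-positive cells counted.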
# An asterisk follows results filed as active; ? = inconclusive; · = not tested or not shown; ! = repeats disagree; [ ] = dose if it differs, or a comment. Unless noted, the call rests on the fitted dose curve; in most records, active means well fitted curve in the direction sought with a large enough effect; inconclusive means small, poorly fitted or top-dose-only effect, or another doubt; inactive means no such curve, though single readings can be large; an effect the other way counts as inactive or inconclusive. Unless noted, on the % scale 0 is the no-effect control and ±100 the full control effect.
SMILES,GLA inh pH 4.5,ALDH1A1 inh,aGal spleen mod,HPGD block,ALOX12 inhib,PNC assembly inh
CN(C)CN1CSC(=S)N(CN(C)C)C1,·,3.98µM*,·,3.16µM*,-4.6%[11.4 µM],·
CS/C(=N\S(=O)(=O)c1cccs1)Nc1ccc(Br)cc1F,4.1,10.3%,6.1%,-2.3%,-4.5%,-23.4
C[C@@]12C[C@H](O)[C@@H]3[C@H](CCC4=CC(=O)CC[C@]43C)[C@H]1CC[C@@H]2c1csc(N)n1,·,·,·,·,2.8%[11.4 µM],·
CN(C)c1ncc2nc(-c3ccccc3)c(=O)n(C[C@H]3CCCO3)c2n1,·,?,26.3%,·,·,·
Cc1ccc(S(=O)(=O)NCCc2ccccc2)cc1,-0.7,-6.3%,-1.2%,-6.2%,-3.9%,20.5
Cc1cccc(CSCCNC(=O)CCSc2ccccc2)c1,7.8,?,-12.4%,28.2µM*,-6.1%,-23.5
N#Cc1cccc(-c2nc(NCc3ccccc3)c3ccccc3n2)c1,·,?,-3.6%,·,·,·
O=C(CSc1nnc2ccccn12)Nc1ccc2c(c1)OCCO2,-4.1,10.7%,2.0%,·,·,·
COCC(=O)N1CCC[C@@]2(CCN(c3ccccc3)C2)C1,·,-8.6%,2.1%,-8.6%,1.5%,·
Cc1ccc(Nc2c(-c3ccc(C)o3)nc3ncccn23)cc1,-5.8,·,0.7%,·,·,·
CCOC(=O)N1CCN(C(=O)COc2cc(=O)n(CC)c3ccccc23)CC1,-2.0,6.8%,-6.2%,-1.1%,-4.2%,-15.2
CCCCCCCCC(=O)NCCOc1ccc(OC)cc1,2.1,3.6%,10.7%,1.5%,-2.7%,?
Fc1c(F)c(F)c(N=Cc2ccc3ncccc3c2)c(F)c1F,-2.3,8.91µM*,1.1%,-6.9%,-1.7%,-29.9
Cc1c(-c2ccccc2)oc2cc(O)ccc2c1=O,4.3,?,-6.5%,-23.4%,-2.7%,·
CCCCOC(=O)Nc1ccc(N(C)C)cc1,-0.1,?,-5.4%,31.6µM*,0.7%,?
c1ccc(-n2c(SCc3ccncc3)nnc2-c2ccco2)cc1,-1.2,10µM*,-1.2%,-11.2%,-5.5%,-6.4
CCOCCn1c(SC)nc2c1c(=O)[nH]c(=O)n2C,2.4,14.1µM*,-1.6%,20µM*,1.9%,8.6
O=C1[C@H]2[C@H]3[C@H](O)[C@H](O)C/C(=N/OCc4ccccc4)[C@@H]3CC[C@@H]2C(=O)N1Cc1ccccc1,·,14.9%[13.5 µM],0.8%[17.5 µM],·,·,·
O=[N+]([O-])c1ccc2c(c1Nc1ccccc1)=NC1(CCCCC1)N=2,-9.5,-14.4%,10.4%,-9.7%,3.7%,-108.8*
O=S(=O)(O)C(c1ccccc1)[C@@H](O)c1ccccc1 (some centres not stated),·,24.2%[13.5 µM],·,-9.3%,·,·
O=C(CC(Nc1ccc(F)cc1)C(=O)OCC(=O)c1cccs1)c1ccccc1 (configuration not stated),0.9,11.2µM*,7.7%,-14.7%,-7.7%,6.8
COc1ccc(N2C(=O)CC(NC3CCCCNC3=O)C2=O)cc1 (configuration not stated),-2.0,20µM*,2.3%,0.0%,-1.3%,?
O=C1[C@H]2[C@H]3[C@H](O)[C@H](O)C/C(=N/OCc4ccccc4)[C@H]3CC[C@@H]2C(=O)N1Cc1ccc2c(c1)OCO2,·,-4.1%[13.5 µM],-2.6%[17.5 µM],·,·,·
COc1cc2c(cc1OC)CN(CC(=O)NC(=O)NCc1ccccc1)CC2,-0.1,28.2µM*,-1.1%,·,·,·
CCOc1cc(/C=C2\N=C(SC)SC2=O)cc([N+](=O)[O-])c1OC(C)=O,-2.1,28.2µM*,6.4%,15.8µM*,-6.3%,26.0
SMILES,GLA inh pH 4.5,ALDH1A1 inh,aGal spleen mod,HPGD block,ALOX12 inhib,PNC assembly inh
O=C(O)CC1(CC(=O)Nc2ccccc2N2CCOCC2)CCCC1,-18.2,1.5%,7.4%,·,·,·
COc1ccc2cc(C(c3nnnn3C3CCCC3)N3CCc4ccccc4C3)c(=O)[nH]c2c1 (configuration not stated),-4.4,17.8µM*,1.9%,?,-8.7%,1.0
CC(NC(=O)Nc1ccc(Cl)c(Cl)c1)C(c1ccccc1)N1CCOCC1 (configuration not stated),0.6,?,8.2%,-10.4%,-4.9%,4.1
NCCCC[C@H](NC(=O)[C@@H]1CCCN1C(=O)[C@H](CO)NC(=O)[C@H](CC(=O)O)NC(=O)CNC(=O)[C@H](CCCN=C(N)N)NC(=O)CN)C(=O)O,·,·,-4.0%,·,·,·
Nc1ncc(Br)cc1S(=O)(=O)NCCC(=O)N1CCN(c2ccccn2)CC1,-4.7,?,-11.1%,-13.0%,-1.1%,-113.4*
CC(C)OC(=O)CSc1n[nH]c(-c2cccnc2)n1,-1.5,-8.6%,-1.6%,15.8µM*,3.7%,-6.6
N#C/C(=C\c1cccc(Oc2ccccc2)c1)C(=O)N1CCOCC1,-1.6,-1.1%,-7.3%,·,·,·
O=S(=O)(c1ccccc1)c1cccc(S(=O)(=O)N2CCCCC2)c1,7.4,2.24µM*,-1.1%,-11.0%,-3.7%,-3.2
Cc1cnc(CNc2ncncc2-c2cccc(C#N)c2)cn1,·,?,-2.6%,·,·,·
Cc1ccc(NC(=S)NCC(C)C)cc1,4.6,13.0%,-0.3%,-15.7%,-5.4%,-23.6
O=C(CSCc1ccc(Cl)cc1)c1ccco1,0.9,?,-2.0%,22.4µM*,-6.8%,2.7
NC(=O)CSc1nnc(-c2cc(-c3ccc(Cl)cc3)nc3ccccc23)o1,4.5,-1.4%,-5.6%,·,·,·
Cc1ccccc1C(=O)c1c[nH]c(C(N)=O)c1,6.0,7.94µM*,-3.8%,-17.2%,-1.6%,-17.1
CCCC1C2CN(C(C)C)CC=C2C(C#N)=C(N)C1(C#N)C#N (configuration not stated),27.6,?,22.9%,?,-16.8%,-92.3*
CCOC(=O)CSc1nc(C(C)C)nc2ccccc12,-2.4,3.3%,1.8%,-5.2%,-6.6%,2.1
COc1ccc(N2CCN(c3ccc(C(N)=O)cc3[N+](=O)[O-])CC2)cc1,-3.1,-4.5%,5.2%,·,·,·
Cc1ccc2cc(C(c3nnnn3C3CCCC3)N3CCN(c4ccc(F)cc4)CC3)c(=O)[nH]c2c1 (configuration not stated),-7.8,11.2µM*,-10.2%,-24.7%,-10.2%,-26.5
